Myeloid diff 2: myeloid differentiation induction. ER-HoxA9 myeloid progenitors, lysozyme-GFP differentiation, flow cytometry. calls only at 10 µM. 360,000 compounds, 1% hits;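 active = normalized GFP-positive differentiation at or above the plate's own cutoff, the solvent-only control mean plus 3 SD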;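 also: cells exposed to compound for four days before flow analysis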
MPTP block: permeability transition pore inhibition; isolated mouse mitochondria, Ca2+ swelling absorbance, 30 min; inhibition, % at 10 µM; 360,000 compounds, 1.4% hits;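 active = inhibition of 50% or more, scaled per plate between neutral and stimulator controls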;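 also: 0% = DMSO wells given calcium and 100% = 1 mM EGTA wells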
NR3A LBD binder: modulates the human NR3A ligand-binding domain; NR3A LBD differential scanning fluorimetry, Tm shift; 0% = protein alone, 100% = glycine-bound protein; Tm shift relative to glycine control, % at 25 µM; 340,000 compounds, 2.5% hits; AID 1259313;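 active = melting temperature shift of at least 10% of the positive control shift, at one fixed dose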
FAS-TE inh: FAS thioesterase (human) inhibition | 360,000 compounds, 0.67% hits | inhibition, % at 15 µM | recombinant FAS-TE, OMFH fluorogenic substrate, fluorescence endpoint | P49327;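 active = compounds whose normalised, plate-corrected inhibition of enzyme fluorescence in the single-dose primary screen is 50% or more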;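 also: 0% = DMSO with enzyme and 100% = substrate without enzyme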
rCAG RNA binder: binds r(CAG) RNA repeats | r(CAG) RNA repeat, TO-PRO-1 dye displacement fluorescence | inhibition, % at 3 µM | 370,000 compounds, 1.3% hits | AID 651821;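 active = inhibition above the plate cutoff, the mean of all test compounds on that plate plus 3 SD, cut at about 35% in these data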;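 also: 0% = DMSO alone and 100% = 100 µM mitoxantrone as full dye displacement; higher means more dye released from RNA so lower well fluorescence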
MPTP counter: membrane potential counter-screen of mitochondrial pore inhibitors; 5,000 compounds, 78% hits; inhibition, % at 10 µM; isolated mitochondria, Rhodamine 123 fluorescence; AID 624504; shares compounds with MPTP block; in the data active = inhibition above about 22%;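 also: 0% = DMSO vehicle and 100% = positive control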
MPTP abs DR: dose response confirmation of mitochondrial permeability transition pore inhibitors. shares compounds with MPTP block. isolated mitochondria swelling, absorbance. IC50, µM. 780 compounds, 58% hits. AID 651561; in the data active = IC50 below about 20 µM
MPTP counter DR: MPTP inhibitor counter-screen activity, dose response; IC50, µM; 780 compounds, 49% hits; AID 651564; shares compounds with MPTP block; isolated mitochondria counterscreen, fluorescence read-out; in the data active = IC50 below about 80 µM
The depositor's hits bear a star; i = inactive; u = inconclusive; x = no result given; + = active, no number. Most compounds without a hit are left out; they make up all but 5.7% or so of the library.

SMILES	Myeloid diff 2	MPTP block	NR3A LBD binder	FAS-TE inh	rCAG RNA binder	MPTP counter	others
CC[C@H](C)[C@@H](CNC)NC[C@@H](Cc1ccc(O)cc1)NCC(C)(C)C	i	0	-4	-10	-9	x
CN[C@H]1C[C@H]2c3[nH]c4c(-c5cccc(C)c5)cccc4c3CCN2C[C@H]1[C@H](C)O	x	x	x	x	13	x
O=C(NCCCN1CCCC1=O)C(=O)NCC1OCCN1S(=O)(=O)c1ccc(Cl)cc1 (stereo not drawn)	i	0	10	-4	0	x
Cc1cc(Nc2ccc(OC(F)F)cc2)cc(=O)n1-c1ccc(OC(F)F)cc1	x	x	x	x	1	x
Cc1ccc(C)c(NC(=O)NNS(=O)(=O)c2ccc(C)c(C)c2)c1	i	1	-1	4	-2	x
C=CCn1cc(/C=N/Nc2nc3ccccc3[nH]2)c2ccccc21	i	63*	-4	-38	17	-22
CCc1ccccc1NC(=O)c1ccc(CN2CCC(Cc3ccccc3)CC2)cc1	i	57*	1	4	-1	-14
CC1(C)CC(NC(=O)c2cccc(S(=O)(=O)N(Cc3ccccc3)c3ccccc3)c2)CC(C)(C)N1	i	83*	-1	-6	1	-17	MPTP abs DR=9.5*;MPTP counter DR=>80
O=C(NCc1ccccn1)Nc1ccc(F)c(Cl)c1	i	0	-13	0	-3	x
O=C(CNc1ccc(C(F)(F)F)cc1)Nc1cccc(S(=O)(=O)N2CCCCC2)c1	i	66*	x	29	7	90*
C=CC[n+]1c(-c2ccc(OC)cc2)csc1NNC(=O)Nc1ccccc1	i	71*	-2	12	3	59*
COCCNc1nc(NCc2ccc(NC(C)=O)cc2)c2sc(-c3ccccc3)cc2n1	u	2	x	-1	4	x
O=C(NC1CCCCC1)c1sc(=S)n2c1[nH]c(=O)c1ccccc12	i	90*	1	29	22	92*
NCCCCc1ccc2ccc3cccc4ccc1c2c34	i	89*	-2	-31	20	-15	MPTP abs DR=6.2*;MPTP counter DR=53*
O=C(Nc1ccccc1Cl)c1ccc2c(=O)n3c(nc2c1)CCC3	i	0	-1	2	1	x
CCCn1c(N)c(N(CCOC)C(=O)c2cc(S(=O)(=O)N3CCCCCC3)ccc2OC)c(=O)[nH]c1=O	i	-1	-3	-6	-4	x
O=[N+]([O-])c1ccc(Oc2c(F)c(F)nc(N3CCCC3)c2F)cc1	i	2	0	15	3	x
O[C@@H](c1cc(C(F)(F)F)nc2c(C(F)(F)F)cccc12)[C@H]1CCCCN1	i	97*	2	6	18	-21
c1csc(CNc2nc(NCC3CCCCC3)c3sccc3n2)c1	i	51*	x	8	0	91*
CSc1nc(N)nc(SCC(=O)C(C)(C)C)c1C#N	i	4	-34	10	6	x
Cn1nc(C(C)(C)C)cc1C(=O)NCc1ccc2c(c1)OCO2	u	101*	0	6	-6	105*
Cc1ncc(CO)c(/C=N/NC(=S)Nc2cccc(Cl)c2)c1O	i	78*	27*	-5	x	79*
COc1ccc(C2=NCC(CSc3nnc(-c4ccc5c(c4)OCO5)o3)S2)cc1 (stereo not drawn)	i	58*	-1	24	-2	81*
O=C(/C=C/c1cn(CC(O)CN2CCCCC2)c2ccccc12)c1ccccc1 (stereo not drawn)	i	-2	0	-14	-6	x
Cc1cc(O)ccc1Nc1cc(-c2cccc(N)c2)ncn1	i	0	x	-2	2	x
SMILES	Myeloid diff 2	MPTP block	NR3A LBD binder	FAS-TE inh	rCAG RNA binder	MPTP counter	others
O=C(Nc1ccccc1)Nc1cc(Cl)cc(Cl)c1	x	101*	x	24	15	100*
O=C(NC(NC(=S)N1CCOCC1)C(Cl)(Cl)Cl)c1cccc2ccccc12 (stereo not drawn)	i	3	-3	7	16	x
O=C(c1cc2sccc2n1Cc1ccccc1)N1CCN(c2nc3ccccc3s2)CC1	i	102*	-1	22	7	102*
Cc1ccc(S(=O)(=O)N2[C@H](c3cccc(Cl)c3)CC(=O)[C@@H]3CN(S(=O)(=O)c4ccccc4C)[C@H](c4ccc(Cl)cc4)C[C@@H]32)cc1	u	81*	x	14	18	69*
COC(=O)c1cc(CSc2nc3ccccc3c(=O)n2C)oc1C	i	84*	-2	20	4	93*
CN(Cc1cccnc1)C(=O)c1cc(COc2ccc3c(c2)CCCC3)on1	i	67*	2	-124	-4	85*
COc1ccc(NS(=O)(=O)c2ccc(C)cc2)c([N+](=O)[O-])c1	i	2	-1	1	6	x
CCCCNC(=O)c1ccc2nc(CC)c(N(CC)CCN(C)C)n2c1	i	1	x	-7	0	x
Cc1cccc(C(=O)NC(=S)NNC(=O)Cc2ccccc2)c1	i	28	0	-13	5	x
O=C1C2ON(c3ccccc3)C(c3ccncc3)C2C(=O)N1c1ccc(Br)cc1 (stereo not drawn)	i	69*	2	3	7	22*
O=C(/C=C/c1ccc(Cl)cc1Cl)NCCSCc1ccccc1	i	92*	-4	31	-1	82*
C=C(C)COc1ccc(-c2nc(N)ncc2-c2ccc(OC)cc2)c(O)c1	x	x	x	x	7	x
CC(O)CNCCCOc1ccc(Cl)cc1C(C)(C)C (stereo not drawn)	i	74*	-3	-3	2	-17	MPTP abs DR=5*;MPTP counter DR=>80
CN(Cc1ccccc1)C(=O)c1cccc(NC(=O)Cc2ccc(NC(=O)C3CCCN(S(=O)(=O)c4cccc([N+](=O)[O-])c4)C3)cc2)c1 (stereo not drawn)	x	x	x	x	18	x
O=C(CSc1nnc2scc(-c3ccccc3)n12)Nc1ccc2c(c1)OCCO2	i	0	-1	0	-3	x
O=S1(=O)c2ccc(N3CCSCC3)cc2Oc2ccccc2CN1Cc1cn(Cc2ccc(C(F)(F)F)cc2)nn1	x	x	x	x	12	x
CCOc1cc(C2CC(=O)N3CN(C4CCCCC4)CSC3=C2C#N)ccc1O (stereo not drawn)	i	0	-7	-7	20	x
Cc1oc2cc3oc(=O)c(CCC(=O)NCc4ccccn4)c(C)c3cc2c1C	i	0	-2	2	0	x
Cc1ccc(S(=O)(=O)Nc2ccc3nc(C)sc3c2)cc1	i	68*	1	-3	x	105*
O=C(Nc1cc(Sc2ccccn2)cc([N+](=O)[O-])c1)c1ccc(Cl)cc1	i	53*	-9	44	-3	72*
Cc1nc(NCCc2ccccc2)c2oc3ccccc3c2n1	i	97*	-1	11	2	75*

Compound activity: PubChem BioAssay, several laboratories
